PubChem BioAssay (NCI)
This is part of a sample that, as a whole, favours compounds with a hit. Of some 83,000 tested, about 20% had one in any assay.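 Cells were grown in 96-well plates and exposed to the test compound at a single concentration for 48 hours; results are reported as percent growth, with values below 10 considered active.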 Values without a mark were called inactive. The source made the active and inactive calls.

Tested on: T-47D breast
Assay: NCI-60 one-dose screen, 48 h (100 = growth as untreated, 0 = no growth, -100 = all killed)
Conditions: 10 µM
Description: Growth inhibition of the T-47D human tumor cell line is measured as a screen for anti-cancer activity. Cells are grown in 96 well plates and exposed to the test compound for 48 hours. Compounds are tested at a single concentration, which is 10^-5 M for most compounds. The reported endpoint is percent growth (GI% or GIPRCNT), where numbers from 0 - 100% represent growth inhibition, and numbers from -100% - 0 represent cell death. For example, a value of 40 represents 60% growth inhibition. A value of 0 means no net growth occurred over the course of the experiment. A value of -40 indicates 40% of cells at the beginning of the experiment died by the end of the experiment. A value of -100 means all cells are dead at the end of the experiment.
NCI-60 Human Tumor Cell Lines Screen was performed using the standard one-dose NCI protocol, which is described in more detail at https://dtp.cancer.gov/discovery_development/nci-60/default.htm.
Compounds with GIPRCNT values below 10 were considered active. Activity score was based on GIPRCNT using the following formula: […]
Score is 0 for GIPRCNT values of 100 or above, 50 for GIPRCNT values of 0, and 100 for GIPRCNT values of -100.

Row | Compound | growth
1 | ClC(Cl)(Cl)c1nc2nccnc2[nH]1 | 101%
2 | COc1cc(CNCCCCCCN2C(=O)c3cccc4cccc(c34)C2=O)ccc1O | 65.3%
3 | O=[N+]([O-])c1cccc(-c2ncc(-c3ccc(Cl)cc3Cl)[nH]2)c1 | 79%
4 | COc1ccc(-c2csc(NC(=O)CSc3nc(C)c(-c4ccccc4)n3Nc3ccccc3)n2)cc1 | 24.8%
5 | Nc1ncn([C@@H]2O[C@H](CO)[C@@H](O)[C@H]2O)c(=O)n1 | 26.6%
6 | CCN1CCN(c2nc3ccccc3c3c(=O)c4ccccc4sc23)CC1 | 54.5%
7 | COc1ccc(-c2nc3ncccn3c2-c2nnc(-c3ccsc3C)o2)cc1 | 92.1%
8 | O=C(Nc1ccc(CN2CCc3nc4cc(O)c(O)cc4cc32)cc1)c1ccc(Cl)c(Cl)c1 | 88.6%
9 | CSCCCNC(=O)c1ccc2c(c1)/C(=C/c1[nH]c(C)cc1C)C(=O)N2 | 44.5%
10 | c1ccc(CSc2nnc3c4c5c(sc4nc(-c4cccnc4)n23)CCCCCC5)cc1 | 14%
11 | COc1cc(Nc2ccnc(NCCNc3ccnc4cc(Cl)ccc34)n2)cc(OC)c1 | 15.5%
12 | COc1ccc(C(=O)/C=C/c2cc(-c3cc(OC)c(OC)c(OC)c3)n[nH]2)cc1 | 13.6%
13 | N#Cc1ncc(-c2cc(F)c(F)c(F)c2)c(NC2CCCCCC2)n1 | 72.6%
14 | S=c1[nH]ccn1-c1c(Cl)cccc1Cl | 91.2%
15 | CC(C)=CCc1ccc(O)c(=O)cc1C(C)C | 20.4%
16 | CCn1cc(C(=O)O)c(=O)c2cnc(N3CCCC3)nc21 | 99.1%
17 | COc1cc2cc3c(nc2cc1OC)CCN3Cc1ccc(NC(=O)c2ccc(Cl)c(C(F)(F)F)c2)cc1 | 64.2%
18 | COc1ccc2nc3cc(Cl)ccc3c(NCCNCC(C)O)c2c1 (stereo not given) | 25.9%
19 | CCCC(F)C(=O)O (stereo not given) | 97.7%
20 | O=C(CC(c1ccccc1)N1CCOCC1)c1ccccc1 (stereo not given) | 72%

Row | Compound | growth
21 | O=C(Nc1ccncc1)C(=O)c1cn(S(=O)(=O)c2cccc3ccccc23)c2ccccc12 | 70.9%
22 | Cc1cc(N(CCCNc2ccnc3cc(Cl)ccc23)Cc2cccs2)nc(Cl)n1 | 22.1%
23 | CC(=O)CSC(C)=O | 103%
24 | Cc1ccc(Nc2nnc(-c3cc(-c4ccncc4)n(-c4ccccc4)n3)s2)cc1 | 64.5%
25 | CCCCOC(=O)Oc1ccc(C(=O)Oc2ccc(OCC)cc2)cc1 | 111%
26 | CC(C)=NNc1ncnc2c1ncn2C1OC(CO)C(O)C1O (stereo not given) | 19.2%
27 | COc1ccc(-c2nc3sc(C4CC4)nn3c2/C=C2/C(=O)Nc3ccc(OC)cc32)cc1 | 68.7%
28 | O=C(N/N=C/c1ccccc1O)C(O)(c1ccccc1)c1ccccc1 | 48.1%
29 | CCCCCCCCCCCCCC[n+]1ccc(C(N)=O)cc1 | 46.9%
30 | Cn1c(N)c(N=Nc2ccc(S(=O)(=O)Nc3nccs3)cc2)c(=O)n(C)c1=O | -10.2% (active)
31 | COc1ccc(-c2nn(-c3cccc(NC(=O)c4ccc5c(c4)OCCO5)c3)cc2-c2ccncc2)cc1Cl | 19.5%
32 | CNc1ncc(-c2ccc(C(F)(F)F)cc2)c(NC2CCCCCC2)n1 | 45.8%
33 | O=C(Nc1cccc(Cl)c1)Nc1nccs1 | 73%
34 | Cc1cccc(NC2=C(C#N)C(=O)NC3(CCCC3)S2)c1 | 102%
35 | Cc1cn(C2CCCCO2)c(=O)nc1NO (stereo not given) | 105%
36 | CC(C)(C)c1ccc(N2CSC(=S)N(c3ccc(C(C)(C)C)cc3)C2)cc1 | 81.4%
37 | COc1ccc(/C=C/C(=O)Nc2ccc(-c3nc4ccc(F)cc4s3)cc2)cc1 | 91%
38 | CC1=C(N2CCOCC2)C(N2CCOCC2)=C(C)C(=O)C1=O | 95.1%
39 | O=C(O)CC(Cl)C(Cl)CC(=O)O (stereo not given) | 99.6%
40 | O=C(Nc1ccc(Cl)c([N+](=O)[O-])c1)Nc1nc2ccccc2s1 | 36.8%
